RORg inh: qHTS for inhibitors of ROR gamma transcriptional activity; Potency, µM (titrated, usually from 53.6 µM), for inactives: at the highest dose activity change, negative = inhibition, hits mostly inhibitors; Nuclear receptor ROR-gamma (Mus musculus), P51450; hit rate 5.4% among 310,000; Drosophila S2 Gal4-RORgamma UAS-luciferase reporter, 20 h; note: nearly all actives have a fitted effect of over 60% in size
Target sequence (P51450 whole entry, looked up, the tested form may be a part): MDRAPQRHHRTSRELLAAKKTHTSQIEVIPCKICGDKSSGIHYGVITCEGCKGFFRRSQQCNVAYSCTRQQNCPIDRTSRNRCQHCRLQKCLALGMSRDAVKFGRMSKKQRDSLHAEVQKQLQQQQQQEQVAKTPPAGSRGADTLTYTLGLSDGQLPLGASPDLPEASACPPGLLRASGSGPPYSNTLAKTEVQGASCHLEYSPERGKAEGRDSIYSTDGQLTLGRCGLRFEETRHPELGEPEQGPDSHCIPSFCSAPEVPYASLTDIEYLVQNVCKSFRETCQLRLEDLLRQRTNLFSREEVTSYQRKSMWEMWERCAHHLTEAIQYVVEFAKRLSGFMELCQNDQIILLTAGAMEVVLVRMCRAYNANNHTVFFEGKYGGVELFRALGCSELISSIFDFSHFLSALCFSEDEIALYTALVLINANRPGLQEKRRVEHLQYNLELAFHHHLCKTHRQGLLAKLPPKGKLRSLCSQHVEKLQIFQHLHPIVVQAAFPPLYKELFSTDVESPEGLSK
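A Gal4/UAS one-hybrid system in insect cells: metallothionein-promoter Gal4–ROR gamma fusion plus Photinus luciferase reporter. Copper sulfate 700 uM final, 20 hr ambient incubation, luminescent detection after 10 min with reagent.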
KinaseGlo FLuc: Counterscreen for Luciferase (Kinase-Glo TM) Inhibition; Luciferin 4-monooxygenase (Photuris pensylvanica), Q27757; Kinase-Glo luciferase, ATP luminescence, 8 min; Potency, µM (highest dose often 38.3 µM), for inactives: top-dose activity change, negative = inhibition, usual class: inhibitors; hit rate 0.28% among 200,000; AID 1379, 2008; note: nearly all actives have a fitted effect of over 60% in size
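Recombinant Kinase-Glo luciferase, 10 uM ATP (linear range), luciferin; imidazole pH 7.2 / KCl / MgCl2 / Tween / BSA buffer; 8 min RT; luminescence.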
Gal4-VP16 FLuc: VP16 counterscreen qHTS for inhibitors of ROR gamma transcriptional activity; hit rate 3.5% among 310,000; Potency, µM (doses to about 53.6 µM), for the others: at the top dose activity, negative = inhibition, most hits filed as inhibitors; Drosophila S2 Gal4-VP16 UAS-luciferase, luminescence, 20 h;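 note: Gal4-VP16 expression switched on by copper sulfate through the metallothionein promoter; nearly all actives have a fitted effect of over 50% in size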
Active calls of the source: *; ? = inconclusive; nt = not tested or not shown; [ ] = dose if it differs, or a comment. A selection: hits, their analogues and other compounds. The true share with any hit is near 6.2%. Calls come from the whole dose curve; as a rule, active = well fitted curve in the direction sought with a large enough effect; inconclusive = small, poorly fitted or top-dose-only effect, or another doubt; inactive = no such curve, though single readings can be large; an effect the other way counts as inactive or inconclusive. % is set by controls: 0 for no effect and ±100 for the full control effect; potency is the fitted concentration of half-maximal effect.

SMILES	RORg inh	KinaseGlo FLuc	Gal4-VP16 FLuc
Cc1cc(C(=O)c2ccc(C(C)(C)C)cc2)c(NC(=O)CCl)s1	11µM*	3%	?
COc1ccc(CC(=O)N2N=C(C)CC2(O)C(F)(F)F)cc1OC (stereo unspecified)	?	0%	?
N#CCc1nn2c(-c3ccccc3)ccnc2c1C#N	4%	nt	-9%
O=C(CCSc1ccccc1)Nc1nnc(-c2cccs2)o1	4.5µM*	nt	10µM*
Cc1ccc(C(=O)NCCCNC(=O)Cc2ccccc2)cn1	0%	nt	-2%
Cc1cc(NC(=O)C2CCCCC2)ccc1NC(=O)c1ccccc1Cl	0%	-1%	-7%
Cc1cccc(/C=N/NC(=O)c2ccccc2OCc2cccc(Br)c2)n1	16µM*	nt	?
CC(C)(C)c1ccc(C(=O)NC(=S)NNC(=O)COc2ccccc2)cc1	2.5µM*	nt	2.8µM*
Cn1nnnc1SCC(=O)N(C1CCCCC1)C1CCS(=O)(=O)C1 (stereo unspecified)	-1%	0%	7%
O=C(Cn1c(CO)nc2ccccc21)NC1CCCCCC1	27%	1%	-3%
O=C(CCc1nc2ccccc2c(=O)[nH]1)Nc1ccc(F)c([N+](=O)[O-])c1	24%	-6%	15%
CCOc1ccc(C(=O)NC(=S)Nc2ccc(N3CCCCC3)cc2)cc1[N+](=O)[O-]	3.2µM*	-3%	4µM*
CCOc1ccc(/C=N/Nc2nc(N3CCCC3)nc(N3CCCC3)n2)cc1OC	13µM*	-4%	?
COc1ccc(OC)c(/C=N/NC(=O)c2ccc3nc[nH]c3c2)c1	13%	nt	-16%
Cn1c(N2CCN(C(=O)Nc3ccc(F)cc3)CC2)nc2ccccc21	-2%	-3%	-1%
CC(=O)c1ccc(Nc2ccc(-c3ccccc3C)nn2)cc1	0%	-5%	-2%
COC1=CC(=O)C=C(OC)C1=O	2.8µM*	-1%	4.5µM*
CCOC(=O)c1cn2nc(Oc3cccc(C(F)(F)F)c3)ccc2n1	2%	nt	-4%
COc1cc(/C=C2/SC(=S)N(Cc3ccccc3)C2=O)ccc1OCC(=O)O	20%	nt	12%
Cc1cc(C)cc(NC(=S)NC2CC3CCCC(C2)N3C2CC2)c1 (stereo unspecified)	?	1%	?
COc1cc(OC)cc(C(=O)NCCCN2CCN(CCCNC(=O)c3cc(OC)cc(OC)c3)CC2)c1	-4%	-1%	2%
C=CCOc1c(Br)cc(CNn2nnnc2N)cc1OCC	-19%	7%	3%[0.365 µM]
COc1ccc2cnnc(SCC(=O)Nc3ccc(C(C)=O)cc3)c2c1OC	-2%	0%	-7%
Cc1ccc(-n2nnnc2C(Cl)c2nnnn2-c2ccc(C)cc2)cc1	11µM*	3%	8.9µM*
CCCSc1nnc(NC(=O)c2nc(SC)ncc2Cl)s1	13µM*	-1%	-39%
SMILES	RORg inh	KinaseGlo FLuc	Gal4-VP16 FLuc
N#C/C(=C\c1ccc(O)c(O)c1)C(=O)NCCCCc1ccccc1	?	-2%	32µM*
CC1(C)OC(=O)C2(Cc3ccccc3N3CCCCC32)C(=O)O1 (stereo unspecified)	-6%	-4%	1%
c1ccc(-c2ccc(-c3ccc(C4=NCCN4)cc3)o2)cc1	nt	0%[7.66 µM]	nt
O=C(NC(=S)Nc1nc2c(ccc3ccccc32)s1)c1cccs1	2.5µM*	1%	3.2µM*
S=C(NCc1ccncc1)NC1CCCCC1	3%	4%	-5%
Cc1csc(/C(=N/OC(=O)c2ccco2)C(N)=O)n1	-13%	nt	3%
O=C(NC(=S)Nc1cc(Cl)ccc1O)c1cccc(Br)c1	1.3µM*	nt	3.5µM*
CSc1cccc(NC(=S)N(CCC(C)C)C2CCN(C(C)=O)CC2)c1	?	9%	8%
COc1ccc(/C=N/NC(=O)c2ccncc2)cc1COc1ccc(NC(C)=O)cc1	8%	nt	22%
CN(CCc1ccccn1)c1ccc2c(c1)Cc1ccccc1-2	nt	-3%[7.66 µM]	nt
CCOC(=O)CN1NC2(CCCCC2)NC1=S	16µM*	17%	?
Cc1c(C(=O)N2CCOCC2)c(S(=O)(=O)Nc2ccc(OC(F)(F)F)cc2)c(C)n1C	26%	nt	-15%
O=c1cc(O)nc[nH]1	0%	nt	2%
COc1ccc2nc(NC(=O)c3ccccc3[N+](=O)[O-])sc2c1	0%	nt	-18%
N=c1sc2ccccc2n1-c1ccccc1	-39%	-1%	8%
CCN(CC)c1ccc(C(=O)OCC(=O)Nc2cc3oc4ccccc4c3cc2OC)cc1	-15%	0%	-1%
CC(=O)Nc1ccc(NC(=O)CCCSc2nc3ccccc3s2)cc1	7.1µM*	2%	5µM*
Cc1nn(C)cc1-c1n[nH]c(=S)n1-c1ccc(Cl)cc1	?	-4%	-4%
Cc1c(/C=C/C(=O)c2ccccc2)cnn1C	-9%	?	-17%
O=C(NCc1ccccn1)Nc1cccc(F)c1	24%	nt	?
Cc1cccc2nc(-c3ccco3)c(Nc3ccccc3)n12	-23%	-2%	4%
S=c1[nH]cc(-c2ccccc2)n1-c1ccccc1Cl	3.5µM*	-3%	7.1µM*
NC(N)=NC1=NC(=O)C(Cc2ccccc2)S1 (stereo unspecified)	-5%	-3%	6%
O=C(NC(=S)Nc1ccc(N2CCOCC2)cc1)c1cccc([N+](=O)[O-])c1	2.2µM*	-1%	2.8µM*
CC1CCN(c2nc3nonc3nc2Nc2ccc(F)cc2)CC1	1%	2%	0%
SMILES	RORg inh	KinaseGlo FLuc	Gal4-VP16 FLuc
Cc1ccc(Cn2c(=N)n(CC(=O)c3ccc([N+](=O)[O-])cc3)c3ccccc32)cc1	?	4%	-16%
O=C(CCCn1c(SCc2cccc([N+](=O)[O-])c2)nc2ccccc2c1=O)NCC1CCCO1 (stereo unspecified)	?	0%	-3%
CS(=O)(=O)c1cc([N+](=O)[O-])c(Sc2nc3ccccc3[nH]2)c([N+](=O)[O-])c1	2.5µM*	-3%	3.2µM*
COc1cccc(C(C[N+](=O)[O-])c2c(C)[nH]n(-c3ccccc3)c2=O)c1 (stereo unspecified)	?	nt	7.9µM*
Fc1ccc(-[n+]2nc(Nc3ccccc3)sc2-c2cccc(Cl)c2Cl)cc1	8.9µM*	nt	?
CCOc1cc(NC(=S)NCCOC)c(OCC)cc1NC(=O)c1ccco1	13µM*	-4%	?
CCOC(=O)c1cc(-c2cccs2)nc2c1c(C)nn2-c1ccccn1	1.8µM*	-1%	7.1µM*
CCOC(=O)CCc1c(C)c2ccc(OC3CCCCC3=O)cc2oc1=O (stereo unspecified)	18%	nt	-8%
CC1=NN(c2ccccc2)C(=O)/C1=C/C=C/c1ccccc1	?	-3%	18µM*
CSc1nnc(-c2cc(-c3ccc(C)cc3)nc3ccccc23)o1	-5%	-2%	5%
Cc1nc2ccccc2c(=O)n1CCc1ccccc1	30%	nt	0%
Cc1nn(CCCC(=O)NCc2ccc(F)cc2)c(=O)c2nccn12	1%	nt	-5%
Cc1ccc2c(c1)c(CC(NC(=O)c1ccccc1Oc1ccccc1)C(=O)O)cn2C(=O)OCc1ccccc1 (stereo unspecified)	?	nt	-1%

Assay outcomes from PubChem BioAssay.
